In PubChem BioAssay AID1159580 (chemical genetic matrix, 2015):
Screen size: about 5,500 compounds; about 2,000 (36%) were called active. About 18% were inconclusive and are not listed. Cut-off read from the data, not from the text of the source: active = normalized growth mostly below about 0.91 (no sharp cut-off); inconclusive = no clear call, values can overlap the other calls; inactive = mostly above about 0.92. This is one part of the list.

Experiment: chemical genetic growth profiling, strain panel (AID 1159580);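 note: tested at 20 µM; growth read once vehicle control cultures reached saturation at 30 °C; 1 = growth at the plate median or of vehicle wells; lower values mean less growth of the strain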
Settings: growth OD
[1] = S. cerevisiae deletion strains, locus YAL040C, strain CLN3, hits give low values
[2] = S. cerevisiae deletion strains, locus YDR363W, strain ESC2, hits give low values
[3] = S. cerevisiae deletion strains, locus YER002W, strain NOP16, hits give low values
[4] = S. cerevisiae deletion strains, locus YJR075W, strain HOC1, hits give low values
[5] = S. cerevisiae deletion strains, locus YNL175C, strain NOP13, hits give low values
[6] = S. cerevisiae deletion strains, locus YNL197C, strain WHI3, hits give low values
[7] = S. cerevisiae deletion strains, locus YNL224C, strain SQS1, hits give low values
[8] = S. cerevisiae deletion strains, locus YOR083W, strain WHI5 (second series), hits give low values
[9] = S. cerevisiae deletion strains, locus YPL055C, strain LGE1, hits give low values
[10] = S. cerevisiae deletion strains, locus YDR150W, strain NUM1, hits give low values
[11] = S. cerevisiae deletion strains, locus YGR078C, strain PAC10, hits give low values
[12] = S. cerevisiae deletion strains, locus YMR307W, strain GAS1, hits give low values
[13] = S. cerevisiae deletion strains, locus YNL128W, strain TEP1, hits give low values
[14] = S. cerevisiae deletion strains, locus YNL153C, strain GIM3, hits give low values
[15] = S. cerevisiae deletion strains, locus YNL322C, strain KRE1, hits give low values
[16] = S. cerevisiae deletion strains, locus YMR263W, strain SAP30, hits give low values
[17] = S. cerevisiae deletion strains, locus YPL241C, strain CIN2, hits give low values
[18] = S. cerevisiae deletion strains, locus YDL101C, strain DUN1, hits give low values
[19] = S. cerevisiae deletion strains, locus YHR030C, strain SLT2, hits give low values

Measured: normalized growth

CC(=O)C(C)=O
inactive: [1] 1.01 | S. cerevisiae deletion strains, locus YCL061C, strain MRC1 (second series), hits give low values 1.01 | [2] 1.03 | [3] 1 | [4] 1.02 | [5] 0.994 | [6] 1.03 | [7] 0.99 | [8] 1.02 | [9] 1.07

CC(=O)/C(C)=N\O
inactive: [1] 0.972 | [10] 0.972 | [2] 1.07 | [3] 0.994 | [11] 1 | [4] 0.987 | [12] 1.07 | [13] 0.983 | [14] 0.979 | [5] 0.978 | [6] 1 | [7] 1.01 | [15] 1 | [8] 0.986

[N-]=[N+]=Nc1ccc(C(=O)CSC[C@H](NC(=O)CC[C@H](N)C(=O)O)C(=O)NCC(=O)O)cc1
inactive: [1] 1.02 | [2] 0.999 | [3] 0.989 | S. cerevisiae deletion strains, locus YGR229C, strain SMI1, hits give low values 1 | [16] 0.997 | [14] 0.99 | [5] 1.01 | [6] 1.01 | [7] 1.01 | [15] 1.01 | [8] 1.01 | [17] 0.996

CSc1ccc(C(=O)O)s1
inactive: S. cerevisiae deletion strains, locus YAL013W, strain DEP1, hits give low values 0.969 | S. cerevisiae deletion strains, locus YBR229C, strain ROT2, hits give low values 0.931 | S. cerevisiae deletion strains, locus YCL061C, strain MRC1, hits give low values 0.938 | [18] 0.939 | [10] 0.945 | S. cerevisiae deletion strains, locus YEL061C, strain CIN8, hits give low values 1.03 | [19] 1.16 | S. cerevisiae deletion strains, locus YJR043C, strain POL32, hits give low values 0.961 | S. cerevisiae deletion strains, locus YKL190W, strain CNB1, hits give low values 1.01 | S. cerevisiae deletion strains, locus YLR039C, strain RIC1, hits give low values 1.04 | S. cerevisiae deletion strains, locus YLR058C, strain SHM2 (second series), hits give low values 0.945 | S. cerevisiae deletion strains, locus YLR085C, strain ARP6, hits give low values 1.1 | S. cerevisiae deletion strains, locus YLR262C, strain YPT6, hits give low values 1.01 | S. cerevisiae deletion strains, locus YML094W, strain GIM5, hits give low values 1.04 | S. cerevisiae deletion strains, locus YMR219W, strain ESC1, hits give low values 0.957 | [16] 0.955 | [12] 1.05 | [13] 1.01 | [14] 0.932 | S. cerevisiae deletion strains, locus YNL298W, strain CLA4 (second series), hits give low values 1.07 | [15] 0.944 | S. cerevisiae deletion strains, locus YNR030W, strain Alg12, hits give low values 1.03 | [9] 0.883 | [17] 0.906 | S. cerevisiae deletion strains, locus YPR135W, strain CTF4, hits give low values 1.11 | S. cerevisiae strains, strain wild type, hits give low values 1.01
active: [11] 0.926 | S. cerevisiae deletion strains, locus YHR087W, strain rtc3, hits give low values 0.862 | [4] 0.874

N#Cc1c(Br)cnn1Cc1cc(C(F)(F)F)cc(C(F)(F)F)c1
active: S. cerevisiae deletion strains, locus YLR113W, strain HOG1, hits give low values 0.761
inactive: S. cerevisiae deletion strains, locus YAR019C, strain CDC15, hits give low values 0.997 | S. cerevisiae deletion strains, locus YBL105C, strain PKC1, hits give low values 1 | S. cerevisiae deletion strains, locus YBR135W, strain CKS1, hits give low values 1.01 | S. cerevisiae deletion strains, locus YBR136W, strain MEC1, hits give low values 0.995 | S. cerevisiae deletion strains, locus YBR160W, strain CDC28, hits give low values 0.999 | S. cerevisiae deletion strains, locus YDL017W, strain CDC7, hits give low values 0.995 | S. cerevisiae deletion strains, locus YDL028C, strain MPS1, hits give low values 1 | [18] 0.988 | S. cerevisiae deletion strains, locus YDL108W, strain KIN28, hits give low values 0.997 | S. cerevisiae deletion strains, locus YDL132W, strain cdc53, hits give low values 0.999 | S. cerevisiae deletion strains, locus YDL214C, strain PRR2, hits give low values 0.863 | S. cerevisiae deletion strains, locus YDR052C, strain DBF4, hits give low values 0.993 | S. cerevisiae deletion strains, locus YDR054C, strain cdc34, hits give low values 0.989 | S. cerevisiae deletion strains, locus YDR226W, strain ADK1, hits give low values 1 | S. cerevisiae deletion strains, locus YDR477W, strain SNF1, hits give low values 0.939 | S. cerevisiae deletion strains, locus YER123W, strain YCK3, hits give low values 0.842 | S. cerevisiae deletion strains, locus YER133W, strain GLC7, hits give low values 0.919 | S. cerevisiae deletion strains, locus YFL009W, strain cdc4, hits give low values 0.993 | S. cerevisiae deletion strains, locus YFL029C, strain CAK1, hits give low values 0.998 | S. cerevisiae deletion strains, locus YFR003C, strain YPI1, hits give low values 1 | S. cerevisiae deletion strains, locus YFR019W, strain FAB1, hits give low values 0.936 | S. cerevisiae deletion strains, locus YFR028C, strain CDC14, hits give low values 1 | S. cerevisiae deletion strains, locus YGR040W, strain KSS1, hits give low values 0.925 | S. cerevisiae deletion strains, locus YGR052W, strain FMP48, hits give low values 0.946 | S. cerevisiae deletion strains, locus YGR092W, strain DBF2, hits give low values 0.919 | [19] 0.933 | S. cerevisiae deletion strains, locus YHR079C, strain IRE1, hits give low values 0.93 | S. cerevisiae deletion strains, locus YHR082C, strain KSP1, hits give low values 0.907 | S. cerevisiae deletion strains, locus YHR205W, strain SCH9, hits give low values 0.817 | S. cerevisiae deletion strains, locus YIL147C, strain SLN1, hits give low values 0.99 | S. cerevisiae deletion strains, locus YJL095W, strain BCK1, hits give low values 0.941 | S. cerevisiae deletion strains, locus YJL128C, strain PBS2, hits give low values 0.887 | S. cerevisiae deletion strains, locus YJL157C, strain FAR1, hits give low values 0.909 | S. cerevisiae deletion strains, locus YJR016C, strain ILV3, hits give low values 0.989 | S. cerevisiae deletion strains, locus YJR066W, strain TOR1 (second series), hits give low values 0.919 | S. cerevisiae deletion strains, locus YJR066W, strain TOR1, hits give low values 0.952 | S. cerevisiae deletion strains, locus YKL048C, strain ELM1, hits give low values 0.957 | S. cerevisiae deletion strains, locus YKL067W, strain YNK1, hits give low values 0.895 | S. cerevisiae deletion strains, locus YKL101W, strain HSL1, hits give low values 0.878 | S. cerevisiae deletion strains, locus YKL193C, strain SDS22, hits give low values 0.996 | S. cerevisiae deletion strains, locus YKL203C, strain TOR2, hits give low values 1 | S. cerevisiae deletion strains, locus YLR133W, strain CKI1, hits give low values 0.926 | S. cerevisiae deletion strains, locus YLR403W, strain SFP1, hits give low values 0.933 | S. cerevisiae deletion strains, locus YML070W, strain DAK1, hits give low values 0.884 | S. cerevisiae deletion strains, locus YMR001C, strain CDC5, hits give low values 0.997 | S. cerevisiae deletion strains, locus YMR205C, strain PFK2 (second series), hits give low values 0.907 | S. cerevisiae deletion strains, locus YMR277W, strain FCP1, hits give low values 1 | S. cerevisiae deletion strains, locus YNL006W, strain LST8, hits give low values 0.997 | S. cerevisiae deletion strains, locus YNL020C, strain ARK1, hits give low values 0.888 | S. cerevisiae deletion strains, locus YNL161W, strain CBK1, hits give low values 0.994 | S. cerevisiae deletion strains, locus YNL183C, strain NPR1, hits give low values 0.931 | S. cerevisiae deletion strains, locus YNL207W, strain RIO2, hits give low values 0.99 | S. cerevisiae deletion strains, locus YNL222W, strain SSU72, hits give low values 0.996 | S. cerevisiae deletion strains, locus YNL307C, strain MCK1 (second series), hits give low values 0.903 | S. cerevisiae deletion strains, locus YOL078W, strain AVO1, hits give low values 0.999 | S. cerevisiae deletion strains, locus YOL136C, strain PFK27, hits give low values 0.859 | S. cerevisiae deletion strains, locus YOR061W, strain CKA2, hits give low values 0.867 | S. cerevisiae deletion strains, locus YOR119C, strain RIO1, hits give low values 0.974 | S. cerevisiae deletion strains, locus YOR231W, strain MKK1, hits give low values 0.903 | S. cerevisiae deletion strains, locus YOR329C, strain SCD5, hits give low values 0.991 | S. cerevisiae deletion strains, locus YPL031C, strain PHO85, hits give low values 0.922 | S. cerevisiae deletion strains, locus YPL153C, strain RAD53, hits give low values 0.928 | S. cerevisiae deletion strains, locus YPL204W, strain HRR25, hits give low values 0.943 | S. cerevisiae deletion strains, locus YPL209C, strain IPL1, hits give low values 1 | S. cerevisiae deletion strains, locus YPL256C, strain CLN2, hits give low values 0.876 | S. cerevisiae deletion strains, locus YPR025C, strain CCL1, hits give low values 0.999 | S. cerevisiae deletion strains, locus YPR106W, strain ISR1, hits give low values 0.983 | S. cerevisiae deletion strains, locus YPR111W, strain DBF20, hits give low values 0.959 | S. cerevisiae deletion strains, strain NNK1, hits give low values 0.956 | S. cerevisiae deletion strains, strain TSCII, hits give low values 0.998
